Tau fluor counter: counter-screen for tau fibril formation inhibitors; tau K18 P301L Alexa594 fluorescence, heparin fibrillization; Potency, µM (highest dose often 57.7 µM), inactives show at the highest dose activity change, negative = decrease; hit rate 0.93% among 280,000; AID 1463; further: potency means the concentration at half of the fitted maximal effect; on the % scale 0 is the no-effect control and ±100 the full control effect; nearly all actives have a fitted effect of over 55% in size
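Human tau K18 P301L (15 uM unlabeled, 0.24 uM Alexa 594-labeled) in 100 mM sodium acetate pH 7 with 20 uM heparin, 6 hr at 37 C. ThT 30 uM added, 1 hr ambient; Alexa 594 FP and total fluorescence read at 555/632 nm.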
CBFb RUNX1 block: CBF-beta/RUNX1 interaction disruption; Q01196+Q13951; AlphaScreen CBFb-His/RUNX1-biotin binding, biochemical; Potency, µM (top dose mostly 59.8 µM), for the others: top-dose activity, negative = inhibition, hits mostly inhibitors; 230,000 tested, under 10 active; further: % of control where 0% means no effect
Target sequence (Q01196 whole entry, looked up): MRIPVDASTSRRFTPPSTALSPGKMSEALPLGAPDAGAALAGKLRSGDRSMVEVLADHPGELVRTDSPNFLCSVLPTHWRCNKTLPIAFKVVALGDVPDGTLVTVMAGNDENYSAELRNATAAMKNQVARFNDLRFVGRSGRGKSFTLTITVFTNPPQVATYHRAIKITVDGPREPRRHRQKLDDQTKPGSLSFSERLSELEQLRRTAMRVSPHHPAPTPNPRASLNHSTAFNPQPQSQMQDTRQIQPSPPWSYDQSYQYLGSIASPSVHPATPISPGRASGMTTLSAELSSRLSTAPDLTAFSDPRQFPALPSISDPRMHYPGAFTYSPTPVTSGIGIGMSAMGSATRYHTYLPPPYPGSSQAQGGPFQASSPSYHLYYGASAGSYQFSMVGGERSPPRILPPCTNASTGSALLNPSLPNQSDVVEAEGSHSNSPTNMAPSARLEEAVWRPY
Target sequence (Q13951 whole entry, looked up): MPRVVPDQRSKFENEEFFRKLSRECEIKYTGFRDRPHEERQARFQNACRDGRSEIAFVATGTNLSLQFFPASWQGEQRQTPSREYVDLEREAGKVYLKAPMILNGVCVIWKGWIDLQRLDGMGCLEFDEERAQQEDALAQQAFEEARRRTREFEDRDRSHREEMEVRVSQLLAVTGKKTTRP
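Bead-based AlphaScreen assay; binding partners His-tagged CBF-beta and biotinylated RUNX1 at 30 nM each. Compound exposure 15 min after a 20-min protein preincubation; bead step 90 min; all steps at room temperature.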
Tau FP inhib: inhibitors of human tau fibril formation; P10636; K18 P301L tau heparin fibrillization, Alexa594 FP, 6 h; Potency, µM (titrated, usually from 57.7 µM), for inactives: at the highest dose activity, negative = inhibition, hits mostly inhibitors; hit rate 0.39% among 280,000; further: potency means the concentration at half of the fitted maximal effect; on the % scale 0 is the no-effect control and ±100 the full control effect; nearly all actives have a fitted effect of over 55% in size
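Human K18 P301L fragment (15 uM unlabeled plus 0.24 uM Alexa 594-labeled) in 100 mM sodium acetate pH 7 with compound, aggregation induced by 20 uM heparin for 6 hr at 37 C. ThT (30 uM) added for 1 hr, then Alexa 594 FP read.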
Lamin A splicing: changes lamin A minigene splicing in HeLa cells; HeLa LMNA splicing GFP/RFP minigene ratio, 48 h; Potency, µM (top dose mostly 46.1 µM), for inactives: at the highest dose ratio change, negative = inhibition, most hits filed as inhibitors; hit rate 0.01% among 200,000; AID 1487; active means well fitted inhibition curve with a large enough effect in the signal ratio, with a control signal flat, not every such curve was filed as active; inconclusive means small, poorly fitted or top-dose-only effect, or effect the other way, or a change in a side signal; the % refers to the signal ratio; further: potency means the concentration at half of the fitted maximal effect; on the % scale 0 is the no-effect control and ±100 the full control effect
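S3 HeLa cells stably expressing lamin A-EGFP splicing minigene plus DsRed2, 600 cells/well, 48 h compound exposure at 37C. Laser-scanning cytometry; analysed as GFP (500-530 nm)/RFP (575-640 nm) total intensity ratio; 0.5% DMSO vehicle.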
Tau fibril ThT: inhibitors of human tau fibril formation, thioflavin T binding; P10636; recombinant tau K18 P301L (four-repeat tau fragment), heparin-induced fibrillization, ThT fluorescence; AID 1460; Potency, µM (doses to about 57.4 µM), for the others: top-dose activity, negative = inhibition, usual class: inhibitors; hit rate 2.1% among 270,000; further: potency means the concentration at half of the fitted maximal effect; on the % scale 0 is the no-effect control and ±100 the full control effect; nearly all actives have a fitted effect of over 55% in size
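Heparin-induced fibrillization of the P301L-mutant K18 repeat-domain fragment of human tau was followed by ThT binding in quantitative high-throughput format.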
KDM4E inh: blocks human JMJD2E demethylase activity; B2RXH2; JMJD2E catalytic domain, FDH-coupled NADH fluorescence (FDH is formaldehyde dehydrogenase); Potency, µM (doses to about 57.1 µM), inactives show top-dose activity change, negative = inhibition, usual class: inhibitors; hit rate 1.6% among 230,000; AID 2147; active means well fitted inhibition curve with a large enough effect, not every such curve was filed as active; inconclusive means small, poorly fitted or top-dose-only effect, or another doubt; inactive means no such curve, though single readings can be large or run the other way;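 further: potency means the concentration at half of the fitted maximal effect; 0% = wells with enzyme and -100% = buffer wells without enzyme; nearly all actives have a fitted effect of over 50% in size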
Starred values were filed as active, the others as inactive; ? = inconclusive; nt = no result given; ! = not active in a repeat; [ ] = another dose, or the depositor's remark. In the library only some 3.2% were active in any assay of this set; here they are far more common. Unless noted, the call rests on the fitted dose curve; in most records, active means well fitted curve in the direction sought with a large enough effect; inconclusive means small, poorly fitted or top-dose-only effect, or another doubt; inactive means no such curve, though single readings can be large; an effect the other way counts as inactive or inconclusive.

SMILES | Tau fluor counter | CBFb RUNX1 block | Tau FP inhib | Lamin A splicing | Tau fibril ThT | KDM4E inh
COc1ccccc1N=Cc1c(C)[nH]n(-c2ccc(C)cc2C)c1=O | 7%[2.34 µM] | 0% | -3%[2.34 µM] | -2%[46 µM] | -17% | ?
Cc1ccc2c(c1)N(C(=O)N1CCC(C(=O)NCCc3ccc(Cl)cc3)CC1)CC(C)O2 (stereo unspecified) | 7.9µM*[quencher] | nt | 7% | -7%[46 µM] | -4% | nt
Cc1ccc(S(=O)(=O)Oc2ccc(/C=C(/NC(=O)c3ccccc3)C(=O)NC(C)C(=O)O)cc2)cc1 (stereo unspecified) | ? | 11% | -10% | nt | ? | ?
Cc1cccc(N2CCN(Cc3nnc(-c4ccc5c(c4)OCO5)o3)CC2)c1C | 0% | nt | 2% | nt | -9% | nt
COc1ccc(/C=N/N=C2/CC(C)(C)Cc3n[nH]c(=O)cc32)cc1 | 0% | -14% | 0% | ? | ? | 32µM*
CC1=C(CC(=O)O)c2cc(F)ccc2/C1=C\c1ccc(S(C)=O)cc1 (stereo unspecified) | -17% | -5% | -10% | ? | ? | 35µM*!
Cc1cccc(C(=O)Nc2sc(-c3ccccc3)cc2C(=O)O)c1 | ? | 20% | 14% | nt | 14µM* | ?
O=c1c(O)c(-c2ccc(O)c(O)c2)oc2ccccc12 | ? | 2%[21.7 µM] | 10% | nt | 14µM* | 10µM*
CCOC(=O)c1c(-c2ccc(Cl)cc2)csc1NC(=O)CNCc1ccco1 | -13% | 16% | -1% | nt | -10% | 25µM*
Cc1ccc2[nH]c(C)c(CC(=O)O)c2c1 | -18% | -1% | 3% | 15% | ? | 22µM*
COC(=O)c1cnn(-c2nc(OC)cc(OC)n2)c1C | 6% | 2% | 1% | -4% | 0% | -6%
CCCCn1c(=O)[nH]c2nc3cc(N)ccc3nc2c1=O | -7% | 7% | -12% | 1% | 3% | -3%
CC(/C=C1\SC(=O)N(CC(=O)Nc2ccc(O)cc2)C1=O)=C\c1ccccc1 | -5% | 14% | -8% | ? | 6% | 7%
O=C(CSc1nc2ccccc2s1)N1N=C(c2cccs2)CC1c1ccc(F)cc1 (stereo unspecified) | -15% | 4% | -6% | -2% | -6% | ?
Cc1cc(C2CCCCC2)n(O)c(=O)c1 | -6% | 6% | 6% | ? | -5% | 10µM*
Cc1ccc(NC2=CC(=O)C(=O)c3ccccc32)cc1 | ? | 4% | ? | ? | 25µM* | 14µM*
COCCCN1CN(S(=O)(=O)c2cccs2)c2nc3ccccc3nc21 | -13% | 2% | -6% | nt | -8% | ?
O=C(CS)Nc1ccc2ccccc2c1 | ? | 6% | ? | nt | 25µM* | 2%
CCCC[C@H]1CCCO[C@@](C(=O)NCc2cc(C)n(C)n2)(C(F)(F)F)C1 | nt | 25% | nt | nt | nt | nt
Cc1nn2c(NCC(C)C)c3c(nc2c1-c1ccccc1)CCC3 | -5% | 6% | 2% | 10% | -11% | ?

Screening data as filed in PubChem BioAssay.
